Binding signal data for 94 sequences are collected here from article PMC10668032, “Altered binding affinity of SIX1-Q177R correlates with enhanced WNT5A and WNT pathway effector expression in Wilms tumor”.

In all, about 33,000 sequences were measured (“e-score”: median about -0.05, highest 2% from about 0.38 on). Shown is part of a subset that was picked to be rich in the highest values.

The target of this assay is T1, SIX1-Q177R homeodomain (human, UniProt Q15475 108-198, Q177R).
T1 sequence: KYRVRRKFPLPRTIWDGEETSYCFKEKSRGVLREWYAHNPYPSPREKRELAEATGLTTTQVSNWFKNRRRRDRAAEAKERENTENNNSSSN
The experiment in a line: universal protein binding microarray; Universal all-10-mer PBM (8x60K, AMADID 030236), 300 nM GST-tagged protein, Alexa Fluor 488 anti-GST; buffer, salt, pH and temperature not stated (as in Berger); high values mean tight binding. To be noted: protein: ivt; tags: N-terminal GST; dsDNA, one strand shown. The method in brief: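 After in vitro transcription/translation, GST-tagged homeodomains were quantified against a recombinant GST standard curve by anti-GST western blot. They were then placed in duplicate at 300 nM final concentration on universal 'all 10-mer' protein binding microarrays of 8×60K format.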
Consider CTGATACA, for which the binding signal amounted to 0.24 ± 0.00405 E-score. The same measure for ACGCCCAA: 0.176 ± 0.019 E-score; for CACCCAAG: 0.366 ± 0.00569 E-score. With AAACTGGT the figure was 0.203 ± 0.0496 E-score; with AACGGTGT, 0.4669 ± 0.000509 E-score; with TCGGATAA, 0.194 ± 0.0204 E-score. As for GACCCCTC, the binding signal is 0.26 ± 0.015 E-score. With CACACTTA the figure was 0.204 ± 0.00443 E-score; with CACTGAGA, 0.202 ± 0.0113 E-score; with TGATAACA, 0.153 ± 0.0108 E-score. The same measure for CGTGTCTA: 0.405 ± 0.0182 E-score. The same measure for GACACACC: 0.422 ± 0.0192 E-score; for CGGACACC: 0.48 ± 0.00522 E-score.

Regarding CACCACAC, the binding signal amounted to 0.426 ± 0.00815 E-score.

In the case of GGGGTTAA, the binding signal came to 0.198 ± 0.00273 E-score. The same measure for CCCTTCCC: 0.181 ± 0.0277 E-score. Take GCCTACGC: the binding signal worked out at 0.167 ± 0.0292 E-score. With AGGGTACA the figure was 0.237 ± 0.00699 E-score; with GTGTCAGA, 0.4533 ± 0.00139 E-score. The same measure for CGGTGCAC: 0.296 ± 0.017 E-score.

Turning to ACGATCCG, the binding signal was 0.232 ± 0.0258 E-score. The same measure for CACCAGGC: 0.336 ± 0.016 E-score. On to CCCTCTGA, for which the binding signal worked out at 0.153 ± 0.0264 E-score. The same measure for CGGGGTTC: 0.201 ± 0.0287 E-score; for TAGTGTAA: 0.408 ± 0.0318 E-score. On to CACCGGTA, for which the binding signal is 0.345 ± 0.00414 E-score. With CAGATTCG the figure was 0.161 ± 0.0252 E-score; with AATGGACA, 0.174 ± 0.00513 E-score. GTTCAGAA: the binding signal came to 0.18 ± 0.0199 E-score. With ACCCCGCA the figure was 0.259 ± 0.0114 E-score; with ATTATACA, 0.165 ± 0.0294 E-score. The same measure for CGGATCAC: 0.174 ± 0.0108 E-score; for CCACCGGA: 0.203 ± 0.037 E-score.

Take CACGACAC: the binding signal was determined as 0.448 ± 0.0167 E-score.

For CGGTGCCA, the binding signal was 0.19 ± 0.0233 E-score.

Regarding CCCGCCGC, the binding signal is 0.184 ± 0.0289 E-score. Take AGAGCACC: the binding signal was 0.202 ± 0.0183 E-score.

Take CCGGTGTC: the binding signal turned out to be 0.4894 ± 0.00404 E-score. On to AAGCGACA, for which the binding signal came to 0.229 ± 0.0424 E-score.

As for ACCCCTAT, the binding signal amounted to 0.172 ± 0.00706 E-score. Turning to GGTATATA, the binding signal amounted to 0.1906 ± 0.000509 E-score. As for ACGTGTGG, the binding signal came to 0.218 ± 0.0138 E-score. The same measure for CCATTACA: 0.162 ± 0.00552 E-score. With CACCCCCC the figure was 0.341 ± 0.0318 E-score; with AGGGGTTA, 0.21 ± 0.0107 E-score; with ACCCCTAA, 0.183 ± 0.0117 E-score. With CTCGGGTA the figure was 0.168 ± 0.0141 E-score. For the sequence CACCCTAG, the binding signal was determined as 0.3472 ± 0.00144 E-score. Regarding GTGTATGA, the binding signal turned out to be 0.412 ± 0.0071 E-score. The same measure for GTACGACA: 0.297 ± 0.0138 E-score. With CACCCAGG the figure was 0.284 ± 0.0239 E-score; with CGTGTTCA, 0.4087 ± 0.0026 E-score; with AAGGGTGT, 0.4645 ± 0.00313 E-score. In the case of CATGACAC, the binding signal was 0.4733 ± 0.00427 E-score. With CTGTTACA the figure was 0.238 ± 0.0173 E-score. Take ACCCTCCA: the binding signal worked out at 0.175 ± 0.00491 E-score. The same measure for ATCCACAG: 0.185 ± 0.0127 E-score; for CGTGTATA: 0.367 ± 0.0156 E-score. With ACGCAGTG the figure was 0.212 ± 0.0202 E-score. As to CCTTTACA, the binding signal worked out at 0.242 ± 0.0698 E-score. Turning to CGATACCG, the binding signal was found to be 0.233 ± 0.0113 E-score. With GACACCCA the figure was 0.479 ± 0.00732 E-score; with CTGGATAC, 0.222 ± 0.0101 E-score. The same measure for TCTAGACA: 0.155 ± 0.0039 E-score; for CGGCGTAC: 0.209 ± 0.00229 E-score. Turning to GCACCGGA, the binding signal was 0.162 ± 0.0479 E-score.

As to CCCCTGAC, the binding signal amounted to 0.271 ± 0.0456 E-score. As for ACACTCCG, the binding signal is 0.3884 ± 0.00235 E-score. The same measure for CGTGCACG: 0.17 ± 0.0561 E-score; for CCCCGCGG: 0.193 ± 0.0298 E-score; for TACACAAA: 0.247 ± 0.0503 E-score. CGACACCC: the binding signal was 0.488 ± 0.01 E-score. Consider ATGACACC, for which the binding signal was 0.4917 ± 0.00156 E-score. The same measure for AATTGCAC: 0.151 ± 0.0498 E-score; for CCCTAACA: 0.181 ± 0.028 E-score; for GACACGCA: 0.416 ± 0.0252 E-score. With ACTCCTCT the figure was 0.174 ± 0.0278 E-score; with ACACAGGG, 0.158 ± 0.0633 E-score; with CAACACGA, 0.328 ± 0.0204 E-score.

With GTCCTACA, the binding signal was 0.243 ± 0.0623 E-score. The same measure for CTGGAGTC: 0.1843 ± 0.00156 E-score; for GGTTACAC: 0.4536 ± 0.000905 E-score. The same measure for AGGTACTC: 0.166 ± 0.0232 E-score; for ATTGTGTC: 0.219 ± 0.0744 E-score; for CACTCGCA: 0.264 ± 0.0114 E-score. For the sequence GTGTGCTA, the binding signal worked out at 0.321 ± 0.0179 E-score. With CACTCGGA, the binding signal is 0.177 ± 0.0507 E-score. With CACTTTAC the figure was 0.221 ± 0.0328 E-score; with CACTTAGG, 0.229 ± 0.00363 E-score. The same measure for CCTTGACA: 0.253 ± 0.00743 E-score. On to ACGTACCC, for which the binding signal amounted to 0.202 ± 0.00673 E-score. Take ACCGAAGT: the binding signal was 0.167 ± 0.0104 E-score. With GGCACACA, the binding signal came to 0.179 ± 0.0131 E-score. Take ACTCCGTG: the binding signal turned out to be 0.253 ± 0.00334 E-score.
